Shown are actives, neighbours in structure and some others; about 2.6% of the full set was active somewhere.
Ba/F3 V617F tox = reduced viability of JAK2V617F-dependent Ba/F3 cells, primary screen, JAK2V617F inhibitor project, cell-based, Ba/F3 EpoR-JAK2V617F, luminescence. ATP luminescence. inhibition, % at 5.6 µM. 1.1% of 220,000 active. AID 1446, 2008;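 active = inhibition above the campaign mean plus 3 SD over all tested compounds, cut at about 24% in these data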;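 note: cytokine-independent growth of Ba/F3 cells driven by EpoR plus mutant JAK2; 0% = DMSO-treated cells and 100% = JAK inhibitor I control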
BaF3 tox = parental Ba/F3 cell viability inhibition, counter-screen for JAK2V617F inhibitor project, murine pro-B, CellTiter-Glo luminescence; CellTiter-Glo ATP luminescence; inhibition, % at 5.6 µM; 1.1% of 220,000 active;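 active = inhibition above a per-campaign cutoff, the mean inhibition of all tested compounds plus 3 SD, cut at about 27% in these data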;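 note: 0% = DMSO wells and 100% = JAK Inhibitor I control wells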
DNA FID counter = compounds displacing fluorescent DNA intercalator, primary screen, artefact control for HCV NS3 helicase inhibitor project, biochemical, FID fluorescence; DNA fluorescent intercalator displacement; inhibition, % at 7.9 µM; 0.17% of 290,000 active; AID 1845, 2009; in the data active = inhibition above about 37%;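 note: 0% = vehicle and 100% = reference compound; higher means more ethidium bromide displaced from hairpin DNA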
KLF5 inhibitor = KLF5 expression inhibitors, primary screen, DLD-1 cells, luminescence; DLD-1 KLF5 promoter-luciferase reporter; inhibition, % at 5 µM; AID 1700, 2009; 0.23% of 290,000 active;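 active = inhibition above a per-plate limit of that plate's mean compound inhibition plus 3 SD, cut at about 60% in these data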;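 note: 0% = DMSO wells and 100% = LY294002 at 200 µM; higher means less KLF5 promoter-driven luciferase light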
IEC-6 tox = cytotoxicity in IEC-6 intestinal epithelial cells, primary screen, cytotoxicity control for KLF5 inhibitor project, cell-based, luminescence | AID 1825, 2009 | inhibition, % at 5 µM | 0.78% of 290,000 active | IEC-6 cytotoxicity, luminescence viability; in the data active = inhibition above about 22%;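 note: 0% = plate median of test compound wells and 100% = cytotoxic reference compound wells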
GPR7 antagonist = GPR7 receptor antagonists, primary screen, cell-based, fluorescence, single concentration | Neuropeptides B/W receptor type 1 (Homo sapiens), P48145 | GPR7-expressing cells, fluorescence antagonist assay | inhibition, % at 4.4 µM | 1.1% of 290,000 active | AID 1861, 2009; in the data active = inhibition above about 16%, passing the limit was not always enough;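 note: cells stimulated with the agonist NPW; 0% = agonist with vehicle and 100% = vehicle without agonist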
Target sequence (P48145 whole entry, looked up): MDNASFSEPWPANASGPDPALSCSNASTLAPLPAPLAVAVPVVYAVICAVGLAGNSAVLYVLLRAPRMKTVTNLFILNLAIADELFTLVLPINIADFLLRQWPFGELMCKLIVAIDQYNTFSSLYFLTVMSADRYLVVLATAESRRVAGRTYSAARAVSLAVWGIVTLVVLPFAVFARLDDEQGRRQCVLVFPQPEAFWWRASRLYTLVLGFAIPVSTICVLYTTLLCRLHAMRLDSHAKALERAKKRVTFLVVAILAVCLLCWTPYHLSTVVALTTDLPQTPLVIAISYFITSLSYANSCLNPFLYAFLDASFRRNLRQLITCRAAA
An asterisk follows results filed as active; / = not tested or not shown.

SMILES | Ba/F3 V617F tox | BaF3 tox | DNA FID counter | KLF5 inhibitor | IEC-6 tox | GPR7 antagonist
O=C(CS(=O)(=O)c1ccccc1)c1ccc2c(c1)OCCO2 | 0 | 3 | -10 | -10 | -2 | 18*
CCN(CC)c1ccc2c(c1)CCCN2 | 5 | 16 | -5 | -5 | 11 | -5
O=C(OC(C(=O)NCc1ccc2c(c1)OCO2)c1ccncc1)c1ccc(Cl)nc1 (configuration not stated) | 4 | 81* | -1 | 4 | 6 | 9
COc1ccc(CN2CCNC(=O)C2CC(=O)NCCc2nc(C)c(C)s2)c(OC)c1 (configuration not stated) | -4 | -2 | -20 | -25 | -4 | -12
CC#CC[N+](C)(C)CCCCCCCC | 66* | 63* | 2 | 27 | 8 | 3
C(#Cc1ccccc1)C[N+]1(CC#Cc2cccc3ccccc23)CCCC1 | 97* | 81* | 29 | -10 | 7 | 14
CCCc1[nH]nc2c1C(CCc1ccccc1)C(C#N)=C(N)O2 (configuration not stated) | -4 | -2 | -11 | 12 | -4 | -5
O=C(NCCC1=CCCCC1)c1ccc(=O)oc1 | 1 | 4 | -1 | -18 | 1 | -3
COc1cc(C(=O)N2CCN(c3cc(Cl)ccc3Cl)CC2)cc(OC)c1OC | 65* | 63* | 5 | 49 | 61* | 2
O=C(NC1CCCCC1)C(c1ccco1)N(Cc1cccs1)C(=O)Cn1nnc2ccccc21 (configuration not stated) | 3 | 7 | -4 | 17 | -2 | 22*
Cc1ccc(NC(=S)N(CCCN(C)C)Cc2cc3cc4c(cc3[nH]c2=O)OCO4)c(C)c1 | 6 | 12 | 44* | -2 | 7 | 9
Cc1noc(C)c1CSc1nc2ccccc2c(=O)n1-c1ccc(F)cc1F | 0 | 8 | -16 | -3 | 12 | 5
Cc1oc2c(CN3CCOCC3)c(O)ccc2c(=O)c1-c1ccc(Cl)cc1 | 41* | 48* | -6 | -51 | 5 | 9
COc1ccc(OC)c(C(=O)/C=C/c2ccccc2C(F)(F)F)c1 | -1 | -3 | -7 | -9 | -5 | -7
Cc1cc(C)n2cc(CSc3nnnn3-c3ccccc3C)nc2n1 | -2 | 6 | -16 | -21 | -4 | -8
CS(=O)(=O)c1ccc2nc(NC(=O)Nc3ccc(Cl)cc3)sc2c1 | -3 | 0 | 25 | 1 | 0 | 5
COc1ccc(/C=C2/C(=O)OCc3cc(OC)c(OC)cc32)cc1 | 57* | 28* | -13 | 30 | 26* | 14
Cc1cnc(NC(=O)c2cccc(S(=O)(=O)N3CC(C)OC(C)C3)c2)s1 (configuration not stated) | 0 | 4 | -15 | -27 | 3 | -6
CC(C)CNS(=O)(=O)c1ccc(CCC(=O)NCc2ccncc2)cc1 | 1 | 90* | -5 | -3 | 2 | 1
CCC1(C)Cc2nc3[nH]c(=S)n(-c4ccccc4C)c(=O)c3cc2CO1 (configuration not stated) | 2 | -9 | -27 | -2 | -8 | -12
CC(C)n1c(Nc2ccccc2)nc2ccccc21 | -2 | 2 | 91* | -8 | 0 | -6
O=C1CN(C(=O)c2ccc(Cl)nc2)c2ccccc2N1 | -2 | 0 | -2 | -31 | -1 | 11
Cc1c(C(=O)Nc2ccc3c(c2)OCO3)oc2ccccc12 | / | / | -22 | -202 | 0 | -9
Cc1sc2ncnc(NCc3ccccc3)c2c1C | 13 | 35* | -11 | 5 | 9 | -8
Cc1ccc(NC(=S)N(CCCN2CCOCC2)Cc2ccco2)cc1C | -1 | 9 | 1 | -15 | -6 | -8
COc1ccc(N2C(C(C)=O)=NN(c3ccccc3)C2c2cccs2)cc1 (configuration not stated) | 25* | 48* | 2 | -64 | 2 | 5
NS(=O)(=O)c1ccc(CNC(=O)/C=C/c2ccco2)cc1 | 93* | 56* | -12 | 0 | 2 | -10
